Experiments:
Format in all cases: functional
[1] = target: Solute carrier family 2, facilitated glucose transporter member 1 (Homo sapiens) (UniProt P11166); assay: ST_JUDE_LEISH: Cytotoxicity at 2uM final concentration against transgenic Leishmania Mexicana promastigotes LmGLUT1 that are glucose transport deficient and complemented with the human glucose transporter GLUT1. Activity is measured by DNA content using SYBR green in vitro
[2] = target: Hexose transporter 1 (Plasmodium falciparum) (UniProt O97467); assay: ST_JUDE_LEISH: Cytotoxicity at 2uM final concentration against transgenic Leishmania Mexicana promastigotes LmPfHT that are glucose transport deficient and complemented with the Plasmodium falciparum hexose transporter. Activity is measured by DNA content using SYBR green in vitro
[3] = target: Glucose transporter (Leishmania mexicana) (UniProt O61059); assay: ST_JUDE_LEISH: Cytotoxicity at 2uM final concentration against transgenic Leishmania Mexicana promastigotes LmGT2 that are glucose transport deficient and complemented with the L. Mexicana glucose transporter 2. Activity is measured by DNA content using SYBR green in vitro

Solute carrier family 2, facilitated glucose transporter member 1 (Homo sapiens), sequence (P11166 whole entry): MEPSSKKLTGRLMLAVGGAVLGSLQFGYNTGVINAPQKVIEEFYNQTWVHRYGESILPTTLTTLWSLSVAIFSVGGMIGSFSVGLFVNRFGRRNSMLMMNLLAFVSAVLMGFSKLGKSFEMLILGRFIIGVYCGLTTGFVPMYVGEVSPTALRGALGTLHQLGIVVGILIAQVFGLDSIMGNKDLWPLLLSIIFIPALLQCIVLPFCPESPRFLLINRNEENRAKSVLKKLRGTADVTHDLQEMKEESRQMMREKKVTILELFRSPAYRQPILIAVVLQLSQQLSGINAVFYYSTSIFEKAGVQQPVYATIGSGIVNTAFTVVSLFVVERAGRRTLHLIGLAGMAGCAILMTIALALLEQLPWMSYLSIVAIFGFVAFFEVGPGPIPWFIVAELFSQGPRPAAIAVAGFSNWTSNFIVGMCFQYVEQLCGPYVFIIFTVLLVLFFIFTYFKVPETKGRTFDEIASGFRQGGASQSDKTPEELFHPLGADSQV

SMILES | inhibition [1] | inhibition [2] | inhibition [3]
CC(C)=CCN1CCC(C(=O)Nc2ccc(-c3nc4ccccc4[nH]3)cc2)CC1 | 5.64% | 5.1% | 6.97%
CCOC(=O)CCCc1cc(NC2CCN(C)CC2)nc(Nc2ccc(OC)cc2)n1 | -0.13% | 0.24% | 1.72%
CCOC(=O)c1c(C)noc1Nc1ccc(OC)cc1 | 1.87% | 2.32% | 2.21%
COc1ccc2nccc([C@@H](O)CN3CCC(NCC4COc5ccccc5O4)CC3)c2c1 (stereo partly specified) | 7.53% | 8.69% | 1.37%
Cc1nc(-c2ccc(-c3ccc(C(=O)Nc4ccc(-n5ccnc5)c(N5CCN(C)CC5)c4)cc3)c(C)c2)no1 | 2.82% | 2.86% | 0.79%
CNS(=O)(=O)c1ccc2c(c1)nc(C1CCN(CC3CCC(NC(=O)/C=C/c4ccc(Cl)c(Cl)c4)CC3)CC1)n2C (stereo unspecified) | 11.9% | 10.9% | 3.47%
COc1ccc(Cc2cnc3nc(N)nc(N)c3c2C)cc1 | 39.5% | 49.3% | 41.3%
CCc1ccc(-c2nc3cc(NC(=O)c4ccc([N+](=O)[O-])o4)ccc3o2)cc1 | 1.01% | 2.33% | 0.78%
N#Cc1ccc(NC(=O)NC2CCN(CCCCCNC(=O)/C=C/c3ccc(Cl)c(Cl)c3)CC2)cc1 | 3.11% | 3.17% | 6.31%
CC(=O)c1ccc(S(=O)(=O)N2CCC(C(=O)Nc3ccccc3N3CCCC3)CC2)cc1 | 0.87% | 0.67% | -0.38%
O=C(NC1CCCCC1)N(Cc1ccc(-c2cccc(CNC3CCCC3)c2)cc1)C1CCN(Cc2ccccc2)CC1 | 6.18% | 7.64% | 5.72%
O=C(Nc1cccc(-c2csc(-c3nc4ccccc4[nH]3)c2)c1)c1cccnc1 | 1.57% | 4.05% | -0.53%
COc1ccccc1CNc1ccnc(NCCc2cccc(C(F)(F)F)c2)n1 | 7.85% | 8.92% | 2.54%
O=C(/C=C/c1ccc(Cl)c(Cl)c1)NCCCCCN1CCCN(C(=O)Nc2ccc(F)c(F)c2)CC1 | 2.67% | 2.88% | 6.1%
O=C(Nc1ccc([N+](=O)[O-])cc1Cl)c1cc(Br)cc(Cc2ccccc2)c1O | 3.27% | 3.32% | 2.81%
CC(C)c1ccc(CN2CCC(CNC(=O)c3cc(-c4ccc(N(C)C)cc4)cs3)C2)cc1 (stereo unspecified) | 2.27% | 3.51% | 2.27%

SMILES | inhibition [1] | inhibition [2] | inhibition [3]
CN1CCN(CCCNCc2ccc(Nc3nccc(Nc4ccc(Oc5ccccc5)cc4)n3)cc2)CC1 | 0.09% | 1.17% | 1.48%
COc1ccc2ccccc2c1CCCCN1CCN(CC(c2ccc(F)cc2)N2CCC(N3CCCC3)CC2)CC1 (stereo unspecified) | 3.25% | 3.63% | 7.05%
Cc1nnc2c(NC(=O)NC(C)C)cc3cc(-c4ccc(CN5CCCCC5)cc4)ccc3n12 | 56% | 10.5% | 11%
CC1CCCN(S(=O)(=O)c2ccc(NC(=O)c3cc(-c4ccccc4O)n[nH]3)cc2)C1 (stereo unspecified) | 1.49% | 3.54% | 0.62%
COc1ccc(C(=O)CCC(=O)N(CCC2CCCN2C)Cc2ccc(-c3ccc(CNCCc4ccc(S(C)(=O)=O)cc4)cn3)cc2)cc1F (stereo unspecified) | 11.4% | 9.98% | 9.19%
COc1cc(Cc2cnc(N)nc2N)cc(OCCCOc2ccccc2)c1OC | 7.68% | 4.04% | 4.99%
CCN(CC)CCCN(Cc1ccc(-c2ccc(C(F)(F)F)cc2)cc1)C(=O)Cn1c(SCc2cccc(F)c2F)cc(=O)c2ccccc21 | 2.74% | 2.63% | 2.46%
CCN(CC)/C(=N/C(=N)Nc1ccc(Br)cc1)NCCCCCCN/C(=N\C(=N)Nc1ccc(Br)cc1)N(CC)CC | -1.08% | 0.19% | -0.11%
CCCNCc1ccc(-c2ccc(CN(CCOC)C(=O)c3cccc(C#N)c3)cc2)nc1 | 1.66% | 1.45% | 3.74%
CCCCCCCn1c2c(c(=N)c3c1CCC3)CCCC2 | 92% | 90.8% | 80.1%
CC(C)NCc1ccc(-c2ccc(-c3nc4cc(C(F)(F)F)ccc4[nH]3)cc2)cc1 | 1.09% | -1.61% | 2.69%
O=C(NC1CCN(Cc2ccccc2O)C1)c1ccc(-c2ccccc2)cc1 (stereo unspecified) | 0.98% | 0.41% | 1.16%
Nc1nc(N)c2c3c(ccc2n1)NCCC3 | -0.04% | 0.47% | -0.59%
Cc1ccccc1C1CCN(C2CCC(NC(=O)/C=C/c3ccc(F)c(F)c3)CC2)CC1 (stereo unspecified) | -1.77% | -1.74% | -1.27%
Cc1[nH]c(C)c(-c2ccc(-c3ccc(C#N)cc3)nc2)c(=O)c1Br | 9.47% | 10.2% | 6.23%
Cc1cc(CN2CCC(C(=O)Nc3ccc(-c4nc5ccccc5[nH]4)cc3)CC2)oc1C | 13.2% | 16% | 2.24%

— ChEMBL document CHEMBL3433997, “St. Jude Leishmania screening dataset” (2016)
